JMJD2A Tudor: JMJD2A Tudor domain (human) inhibition; O75164; AlphaScreen JMJD2A-Tudor / H3K4me3 peptide binding; Potency, µM (titrated, usually from 114 µM), for the others: at the top dose activity change, negative = inhibition, most hits filed as inhibitors; actives 4.4% (n = 390,000); AID 504339; note: % is set by controls: 0 for no effect and ±100 for the full control effect; nearly all actives have a fitted effect of over 50% in size
G9a inh: blocks human histone lysine methyltransferase G9a | Q96KQ7 | G9a H3K9 monomethylation, AlphaScreen, 2 h | Potency, µM (highest dose often 102 µM), inactives show at the highest dose activity, negative = inhibition, hits mostly inhibitors | actives 8.8% (n = 350,000) | AID 504332; note: % is set by controls: 0 for no effect and ±100 for the full control effect; nearly all actives have a fitted effect of over 75% in size
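Chemiluminescent proximity detection of H3K9 monomethylation, read after 10 min bead incubation in the dark. Reaction: 20 nM G9a, 500 nM biotin-H3K9 peptide, 20 uM SAM cofactor, 2 h, room temperature, following 15 min enzyme-compound preincubation.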
PLK1 PBD inh: blocks phosphopeptide binding to human PLK1 polo-box domain. Potency, µM, inactives show max response, negative = inhibition, usual class: inhibitors. actives 2.8% (n = 360,000). Plk1 PBD binding of FITC phosphopeptide, fluorescence polarization; note: series mostly up to about 57 µM; % is set by controls: 0 for no effect and ±100 for the full control effect; nearly all actives have a fitted effect of over 65% in size
HP1b binding inh: blocks HP1-beta chromodomain binding to methylated histone tails. Potency, µM (highest dose often 114 µM), for the others: top-dose activity change, negative = inhibition, usual class: inhibitors. P83916. actives 0.56% (n = 390,000). AlphaScreen HP1-beta / biotin-H3K9me3 peptide binding; note: nearly all actives have a fitted effect of over 70% in size
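Compound inhibition of the preformed complex between 50 nM HP1-beta and 50 nM biotinylated H3K9me3 peptide was read by AlphaScreen. Buffer was PBS pH 7.4 with 0.01% Tween-20. Incubations ran 30 min at room temperature, with 10 ug/mL donor/acceptor beads.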
BAZ2B inh: blocks human BAZ2B. AlphaScreen BAZ2B-H3K14Ac peptide displacement. Potency, µM (highest dose often 114 µM), for inactives: top-dose activity change, negative = inhibition, most hits filed as inhibitors. actives 4.4% (n = 360,000). Q9UIF8; note: % is set by controls: 0 for no effect and ±100 for the full control effect; nearly all actives have a fitted effect of over 60% in size
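BAZ2B (50 nM) with biotin-H3(5-23)K14Ac peptide (50 nM) in PBS pH 7.4, 0.01% Tween-20, preformed 30 min, then compound 30 min at room temperature; top concentration 110uM. AlphaScreen streptavidin donor/nickel chelate acceptor beads (10 ug/mL final), 20 min dark, signal read.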
Sfp PPTase inh: Sfp phosphopantetheinyl transferase inhibition; AID 1490; Potency, µM, for inactives: largest response in the series, negative = inhibition, hits mostly inhibitors; actives 3.5% (n = 310,000); Biochemical Sfp PPTase activity, qHTS; Q9F4F7;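 note: the enzyme is Sfp with the accession as filed and its product quenches rhodamine fluorescence; 0% = enzyme reaction without inhibitor and -100% = no enzyme wells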
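Reaction rates are the 30-min fluorescence difference (ex 525, em 598 nm) in wells containing 15 nM Sfp, 5 uM rhodamine-CoA and 12.5 uM BHQ-2-YbbR at pH 7.6 with 10 mM MgCl2.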
Numbers without * were called inactive; ? = inconclusive; . = no result shown; [ ] = remark or other dose. Rows were chosen to be rich in hits. Some 12% of all compounds tested hit in one or more screens of this group. Calls come from the whole dose curve; as a rule, active = well fitted curve in the direction sought with a large enough effect; inconclusive = small, poorly fitted or top-dose-only effect, or another doubt; inactive = no such curve, though single readings can be large; an effect the other way counts as inactive or inconclusive. Potency is the fitted concentration of half-maximal effect.

SMILES	JMJD2A Tudor	G9a inh	PLK1 PBD inh	HP1b binding inh	BAZ2B inh	Sfp PPTase inh
CCOC(=O)c1c(-c2cccs2)csc1NC(=O)c1ccco1	-2%	-17%[59 µM]	-11%	28%	0%	10%
COC(=O)c1c(C)oc(C)c1S(=O)(=O)NC(C)(C)C	-3%	.	-13%	34%	0%	14%
Clc1cccc(-n2ncc3c(NCCC4=CCCCC4)ncnc32)c1	-7%	-8%[59 µM]	.	10%	5%	.
CCCN1C(=O)c2ccccc2NC1c1ccc(Cl)c(Cl)c1 (stereo unspecified)	-17%	-2%[2.33 µM]	21µM*	37%	1%	1%
CC1CCN(c2c([N+](=O)[O-])nn(-c3ccc4c(c3)OCCO4)[n+]2[O-])CC1	?	35µM*	-9%	?	22µM*	-6%
O=C(O)CN1C(=O)/C(=C\c2ccccc2OCc2ccc(Cl)cc2)SC1=S	?	2%[2.33 µM]	30µM*	-4%	?	-13%
CCOC(=O)c1cnc(-n2nc(C)cc2C)nc1Nc1ccc(O)cc1	-10%	?	-2%	31%	-16%	0%
COc1cccc(NC(=O)CSc2nnc(NC(=O)C3CC3)s2)c1	-12%	?	-6%	10%[57 µM]	1%	11%
Fc1ccc(-c2n[nH]c(=S)n2CC2CCCO2)cc1 (stereo unspecified)	-4%[11.4 µM]	2.8µM*	-20%	6%	-37%	-26%
CCCCn1c(N)c(N(CC(C)C)C(=O)CSC(C)C(=O)Nc2cc(C)on2)c(=O)[nH]c1=O (stereo unspecified)	-8%	56µM*	-2%	40%	10%	.
O=C(COc1ccccc1[N+](=O)[O-])N/N=C/c1ccc(O)c([N+](=O)[O-])c1	-20%	50µM*	-11%	?	-20%	-4%
COc1cccc(CN2CC(C(=O)NCCOc3ccccc3F)CCC2=O)c1 (stereo unspecified)	-26%	-1%	34µM*	7%	0%	15%
O=C(CCN1CCc2ccccc21)c1ccc2c(c1)OCCO2	?	?	?	-43%	50µM*	?
O=C(COC(=O)c1cc(-c2ccco2)nc2ccccc12)NCc1ccccc1	-8%	45µM*	-16%	26%	10%	40µM*
Cc1ccc(NC(=O)Nc2ccc3c(c2)nc(C)n3C)cc1C	.	-3%	.	.	2%	14%
O=C(CC1C(=O)NCCN1Cc1ccccc1)NC1CCCCCC1 (stereo unspecified)	-26%	18%[59 µM]	-24%	19%	-10%	3%
c1cncc(CNc2nc(-c3cccnc3)nc3ccccc23)c1	-5%	-7%	-2%	44%	-13%	13%
CCN(CC)c1ccc(NC(=O)CN(C)S(=O)(=O)c2cccc3nsnc23)c(C)c1	?	18µM*	.	?	.	.
O=C(O)/C(=C\c1ccc(-c2ccccc2[N+](=O)[O-])o1)c1ccccc1	?	?	38µM*	-16%	?	-40%
COc1ccc(CC(=O)Nc2ccc(S(=O)(=O)N3CCCC3)cc2)c(OC)c1	5%	?	8%	47%	-2%	.
c1ccc(SCCc2ccncc2)cc1	-10%	-20%[12.7 µM]	21µM*	55%	1%[57.1 µM]	2%
CCOC(=O)c1cccc(NC(=O)CCc2c(C)nn(-c3ccc(N4CCCCC4)nn3)c2C)c1	?	-19%[59 µM]	.	22%	?	.
O=C1C(=O)N(CCS(=O)(=O)c2ccccc2)c2ccc(F)cc21	5%	23%	-1%	5%	-16%	3%
COc1ccc(C2CC(=O)c3cc(-c4nc(-c5cccc([N+](=O)[O-])c5)cs4)c(=O)n(-c4ccccc4)c3C2)cc1 (stereo unspecified)	-12%	-7%[59 µM]	.	14%	0%	.
CCOC(=O)c1[nH]c2ccc(F)cc2c1NC(=O)c1ccccc1C(=O)O	-13%	14µM*	-9%	52%	-12%	-14%
COCCCNCCCCOc1ccc(C)cc1[N+](=O)[O-]	5.6µM*	11µM*	-1%	?	?	-5%
O=C(CCn1c(=O)oc2cc(Cl)ccc21)Nc1ccc(O)cc1	4%	22%[59 µM]	3%	28%	-1%	20%

Bioassay records (PubChem)
